This is a sample that favours compounds with a hit; in the whole collection about 1.9% have one here.
Fam108B inh – counter-screen for RBBP9 inhibitors: inhibitors of mouse Fam108B | recombinant Fam108B, FP-Rh probe fluorescence polarization | inhibition, % at 9.51 µM | hit rate 0.33% among 300,000 | AID 1947;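 active = inhibition above the screen mean inhibition plus 3 SD, computed separately per campaign, cut at about 18% in these data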;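 note: inhibitors lower polarization as less probe binds the enzyme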
PME-1 primary – PME-1 (human) inhibition; Q9Y570; recombinant PME-1, FP-Rh probe fluorescence polarization; inhibition, % at 5.9 µM; hit rate 0.53% among 320,000;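 active = inhibition above the campaign mean of all compounds plus 3 SD, cut at about 26% in these data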;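 note: competitive labeling of PME-1 active site by serine hydrolase directed probe; 0% = PME-1 with DMSO and 100% = wells lacking PME-1 enzyme; inhibitors block probe labeling so polarization falls and inhibition rises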
GSTO1 inh – blocks human GSTO1 in RBBP9 counter-screen. P78417. recombinant GSTO1, activity-based probe fluorescence polarization. inhibition, % at 5.96 µM. hit rate 1.1% among 300,000;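 active = inhibition above the campaign mean inhibition plus 3 SD, cut at about 35% in these data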;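 note: 0% = GSTO1-1 with DMSO and 100% = wells lacking GSTO1-1 enzyme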
Target sequence (P78417 whole entry, looked up): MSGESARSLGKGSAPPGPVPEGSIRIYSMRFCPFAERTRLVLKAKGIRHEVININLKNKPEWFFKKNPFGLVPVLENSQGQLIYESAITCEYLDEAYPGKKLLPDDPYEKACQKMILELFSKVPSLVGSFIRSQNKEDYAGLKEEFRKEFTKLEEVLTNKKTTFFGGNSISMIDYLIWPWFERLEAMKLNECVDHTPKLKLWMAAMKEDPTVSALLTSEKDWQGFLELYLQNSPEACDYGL
PREPL inhibitor – inhibitors of human prolyl oligopeptidase-like enzyme PREPL. Q4J6C6. recombinant PREPL, fluorescence polarization activity-based probe. inhibition, % at 5.96 µM. hit rate 0.68% among 320,000. AID 2751; in the data active = inhibition above about 43%;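 note: 0% = enzyme with DMSO and 100% = wells lacking enzyme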
LYPLA1 inh – counter-screen for PME1 inhibitors: inhibitors of human LYPLA1 | O75608 | recombinant LYPLA1, FP-Rh probe fluorescence polarization | inhibition, % at 5.9 µM | hit rate 0.16% among 320,000 | AID 2174;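 active = inhibition above the mean of all tested compounds plus 3 SD, set per campaign, cut at about 14% in these data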;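 note: inhibitors block serine hydrolase probe labeling of LYPLA1 so polarization falls; 0% = enzyme with DMSO and 100% = wells lacking LYPLA1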
Target sequence (O75608 whole entry, looked up): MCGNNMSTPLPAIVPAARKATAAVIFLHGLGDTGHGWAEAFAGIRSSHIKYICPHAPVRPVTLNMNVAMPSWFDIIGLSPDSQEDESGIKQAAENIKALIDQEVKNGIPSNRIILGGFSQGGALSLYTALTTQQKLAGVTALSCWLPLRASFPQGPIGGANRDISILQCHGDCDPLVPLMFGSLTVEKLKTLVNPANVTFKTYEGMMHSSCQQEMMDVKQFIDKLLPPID
LYPLA2 counter – counter-screen for PME1 inhibitors: inhibitors of human LYPLA2 | O95372 | recombinant LYPLA2, FP-Rh probe fluorescence polarization | inhibition, % at 5.9 µM | hit rate 0.38% among 320,000;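 active = inhibition above the screen-wide mean plus 3 SD, limit set per campaign, cut at about 26% in these data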;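 note: 0% = LYPLA2 with DMSO and 100% = wells lacking LYPLA2 enzyme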
Target sequence (O95372 whole entry, looked up): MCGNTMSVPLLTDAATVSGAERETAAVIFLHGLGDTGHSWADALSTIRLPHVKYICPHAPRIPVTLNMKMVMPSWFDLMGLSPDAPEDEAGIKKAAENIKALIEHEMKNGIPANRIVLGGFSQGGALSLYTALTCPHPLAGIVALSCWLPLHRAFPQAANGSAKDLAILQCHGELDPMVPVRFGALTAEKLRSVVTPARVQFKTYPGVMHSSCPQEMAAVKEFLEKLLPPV
The depositor's hits bear a star; . = not tested or not shown.

SMILES | Fam108B inh | PME-1 primary | GSTO1 inh | PREPL inhibitor | LYPLA1 inh | LYPLA2 counter
COc1ccc(-c2sc(Nc3ccc(F)c(F)c3F)nc2CCC(=O)NN)cc1 | 7.1 | 29.7* | 3.5 | 26.8 | -4.0 | 4.2
CN(Cc1ccccc1)C(=O)COC(=O)C12CC3CC(CC(Br)(C3)C1)C2 | . | . | . | 3.0 | . | .
Cc1ccc(CN(C)C(=O)CN2C(=O)NC(c3ccccc3)(c3ccccc3)C2=O)c(C)c1 | . | 7.5 | . | -23.1 | -0.9 | 8.8
Cc1ccc(C(=O)N/N=C/c2ccc(-c3ccccc3[N+](=O)[O-])o2)cn1 | 4.3 | 3.0 | 36.6* | 2.5 | 1.1 | 0.2
COc1cc(/C=N/NC(=O)c2sc(N)c(C#N)c2C)cc(Br)c1O | 7.6 | 31.2* | -17.5 | 22.8 | -3.4 | 6.2
O=C(CN1C(=O)NC(c2ccccc2)(c2ccccc2)C1=O)NCc1ccc(F)cc1 | . | . | . | -10.1 | . | .
C[C@H](CO)N1C[C@H](C)[C@@H](CN(C)C(=O)Nc2ccc3c(c2)OCO3)Oc2ccc(NC(=O)NC3CCCCC3)cc2C1=O | . | . | . | 5.7 | . | .
Cc1ccc(C(=O)CSc2nnc(-c3ccco3)n2C)cc1 | -0.9 | 0.8 | 11.9 | -3.5 | -1.9 | 1.1
C[C@H]1CN([C@@H](C)CO)C(=O)Cc2cc(NC(=O)CCC(F)(F)F)ccc2O[C@H]1CN(C)S(=O)(=O)c1ccc(Cl)cc1 | . | . | . | 7.6 | . | .
CNc1cccccc1=S | 0.7 | -1.7 | 37.0* | 8.0 | -0.9 | -0.6
Cc1cc(C)c2[nH]c(O)c(N=NC(=O)c3cc4c(s3)CCCC4)c2c1 | 0.1 | 26.4* | 0.3 | 17.6 | 2.3 | -3.1
CN1CCN(C(=O)c2ccc(CSc3nc4ccncc4n3Cc3ccc(F)cc3)cc2)CC1 | -2.9 | -0.4 | 7.2 | 2.3 | 2.0 | 3.6
Cc1cc([N+](=O)[O-])cc2c1NCC1CC=CC21 (stereo not given) | 1.4 | 9.2 | 1.2 | -0.9 | 2.4 | -5.4
COCCn1nnnc1C(c1cccs1)N1CCN(c2cc(C)ccc2C)CC1 (stereo not given) | 0.7 | -5.8 | -3.2 | -6.8 | 2.1 | -4.3
Cn1c(SCC(=O)c2cc(Cl)c(Cl)s2)nnc1-c1ccco1 | -3.5 | -1.2 | 44.3* | 5.8 | 0.4 | 0.1
O=C(CN1CCC(c2nc3ccccc3s2)CC1)NCc1cccs1 | 0.0 | 39.9* | -1.1 | 1.7 | -0.8 | -2.6
O=C(O)COc1ccc(/C=C/C(=O)c2ccc3ccccc3c2)cc1 | -8.2 | -4.0 | -5.0 | 7.8 | -2.5 | -1.6
O=C(NCc1ccncc1)c1cccc(S(=O)(=O)N2CCc3ccccc32)c1 | . | 5.6 | . | -9.4 | -2.4 | -1.9
COC(=O)CNC(=O)/C=C/c1cc(Br)ccc1OC | 7.5 | 2.1 | 2.9 | 5.8 | -1.3 | 6.5
Cc1ccc(S(=O)(=O)Nc2c(Cl)c(Cl)c(O)c3ccccc23)cc1 | 6.0 | 2.4 | 76.5* | 4.2 | 2.2 | 4.2
Cc1ccoc1C(=O)NCCCNC(=O)c1occc1C | 3.6 | -2.4 | 34.8* | -5.7 | -1.8 | -3.4
O=[N+]([O-])c1cc(C(F)(F)F)cc([N+](=O)[O-])c1NN=C1CCCCC1 | 7.2 | 6.1 | 37.0* | 7.7 | -3.5 | 1.6
O=[N+]([O-])c1ccc(Cl)c(C[n+]2cccc3ccccc32)c1 | -2.4 | -2.8 | 3.4 | 23.9 | -0.9 | -0.2
COc1ccc2cc(CO)c3cc(OC)c(OC)cc3c2c1 | . | . | . | 34.8 | . | .
Oc1ccc(NCc2cccc(OCc3ccc(F)cc3)c2)cc1 | 9.2 | 19.0 | 76.8* | 30.3 | 3.2 | 15.7
SMILES | Fam108B inh | PME-1 primary | GSTO1 inh | PREPL inhibitor | LYPLA1 inh | LYPLA2 counter
COc1ccc(NC(=O)CSc2nc3nc(-c4cccs4)cc(C(F)(F)F)c3c(=O)[nH]2)c(OC)c1 | -1.1 | 45.7* | -9.6 | 7.3 | -7.9 | -5.5
NC(=O)c1sc2nc(-c3ccccc3)c3c(c2c1N)CCCC3 | 5.2 | 32.8* | 7.1 | 27.8 | 0.3 | 1.2
Cc1ccc(CC(=S)N2CCOCC2)cc1 | -1.9 | -5.8 | 36.6* | -9.7 | -2.7 | -1.9
CC12CCC(=O)N1C(C(=O)NNC(=O)c1ccc(Cl)cc1)CS2 (stereo not given) | . | 0.7 | . | 10.1 | -4.4 | -6.2
CCCCc1ccc(NC(=S)Nc2ccc(Nc3ccc(OC)cc3)cc2)cc1 | 13.2 | 21.5 | 3.2 | 46.6* | -2.4 | -0.6
COc1ccc(C)cc1S(=O)(=O)N1CCN(C)CC1c1ccccc1 (stereo not given) | . | -0.4 | . | 12.2 | -1.2 | -2.2
CC1=CC2=NC(=O)/C(=C\c3ccc(OC(=O)c4ccco4)cc3)C(=N)N2O1 | 1.5 | -8.2 | 3.4 | 9.9 | 0.0 | -9.7
Cc1ccc(NC(=O)CN(C)C(=O)C(Sc2ccccc2)c2ccccc2)cc1 (stereo not given) | . | -1.3 | . | -8.8 | -0.8 | 1.2
Oc1ccc(/C=C/c2ccc3cccc(O)c3n2)cc1Br | 8.2 | 31.0* | 5.1 | 32.6 | -4.0 | -4.3
COC(=O)c1c(C)[nH]c(O)c1C=Nc1ccc(C(C)C)cc1 | 7.3 | 15.1 | 11.4 | 47.0* | 2.1 | 0.0
CCN(C(=O)CSc1nnc(-c2ccco2)n1CC)c1c(N)n(Cc2ccccc2)c(=O)[nH]c1=O | . | 4.5 | . | 3.0 | 4.2 | 2.4
Oc1cc2c(cc1O)C1c3ccc(O)c(O)c3OCC1(O)C2 (stereo not given) | -6.5 | -7.9 | 49.0* | 7.8 | 0.6 | 3.1
CC1(C)C(/C=C/C=C/C=C/C=C2\N(CCCCS(=O)(=O)O)c3ccc4ccccc4c3C2(C)C)=[N+](CCCCS(=O)(=O)[O-])c2ccc3ccccc3c21 | -4.0 | -52.5 | 41.2* | -27.4 | -8.3 | -25.2
CN1C(=O)NC(c2ccccc2[N+](=O)[O-])C2=C1CC(C)(C)CC2=O (stereo not given) | -6.5 | -4.5 | 31.4 | -3.2 | -2.5 | -3.1
COc1cccc(-c2nc(NC(C)C)c3ccccc3n2)c1O | 11.0 | 26.1* | 6.3 | 21.0 | -5.3 | 6.3
COc1cccc(/C=C/c2[nH]c(=O)[nH]c(=O)c2[N+](=O)[O-])c1O | 2.0 | 3.9 | 36.1* | 1.1 | -0.6 | 2.3
Cn1cnnc1SCC(=O)Nc1sc2c(c1C(N)=O)CCC2 | 15.4 | 2.1 | 35.9* | 13.7 | -9.3 | -2.3
O=C(NCc1cccnc1)NC(C(F)(F)F)C(F)(F)F | -2.4 | -4.1 | 15.3 | -10.0 | -2.9 | -3.6
COc1c(-c2ccc(O)cc2)oc2cc(O)cc(O)c2c1=O | 2.6 | -2.0 | 24.2 | -8.7 | 1.0 | 7.2
CCc1ccc(C(=O)CSc2nc3cc(S(=O)(=O)N4CCOCC4)ccc3n2CC)cc1 | -3.5 | 10.4 | 35.7* | 22.9 | 0.9 | 4.7
CNC(=O)c1cc(Oc2ccc(NC(=O)Nc3ccc(Cl)c(C(F)(F)F)c3)cc2)ccn1 | . | -151.5 | . | -16.4 | -69.2 | -116.5
COc1ccc(/C(C)=N/OC/C(O)=C(\C#N)c2nc3ccccc3[nH]2)cc1OC | 6.1 | -9.2 | 20.2 | 0.2 | -2.9 | -4.8
COc1ccc(/C(C)=N/OC/C(O)=C(\C#N)c2nc3ccccc3[nH]2)c(OC)c1 | 2.6 | -0.7 | 36.9* | -9.1 | -1.3 | 3.5
